# Laboratory results reported in PubChem BioAssay (Tox21).
# Values without a mark were called inactive. Entries that show only a call come without a potency. Active and inactive are the calls of the source. Calls come from the whole dose curve; as a rule, active = well fitted curve in the direction sought with a large enough effect in the repeat runs; inconclusive = weak or mixed curves; inactive = flat fitted curve, though single readings scatter.
# Experiment: qHTS assay to test for compound auto fluorescence at 460 nm (blue) in HEK293 cells (AID 720678)
# Conditions: blue autofluorescence 405/460 nm; series mostly up to 91.3 µM
# Summary of the method: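 Intrinsic compound fluorescence is recorded in live HEK293 cultures after overnight incubation at 37C, 5% CO2, using excitation 405 nm and emission 460 nm. Values are referenced to triamterene.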
SMILES,Potency,"fluorescence, % of triamterene"
CN(C)CCC=C1c2ccccc2C=Cc2ccccc21,inactive,–
N#CCc1ccc(Cl)cc1Cl,inactive,–
O=C(/C=C/c1ccccc1)OCCc1ccccc1,inactive,–
CC(C)(c1ccccc1)c1ccccc1,inactive,–
CCCCCCCCC(CCCCCC)C(=O)O (centres undefined),inactive,–
Oc1c(I)cc(I)c2cccnc12,inactive,–
CC(=O)NC1(c2cccc(F)c2)CCN(CC[C@@]2(c3ccc(Cl)c(Cl)c3)CN(c3ccccc3)C(=O)CO2)CC1,inactive,–
CN1C(=O)c2ccccc2C1=O,inactive,–
C=C(C)C(=O)OCCOCCOC(=O)C(=C)C,inactive,–
CC(=O)N/N=C/c1ccc([N+](=O)[O-])o1,inactive,–
CC1(C)O[C@@H]2C[C@H]3[C@@H]4C[C@H](F)C5=CC(=O)C=C[C@]5(C)[C@H]4[C@@H](O)C[C@]3(C)[C@]2(C(=O)CO)O1,–,-0.229% [at 18.6 µM]

# Experiment: qHTS assay to test for compound auto fluorescence at 590 nm (red) in HEK293 cells (AID 720679)
# Conditions: red autofluorescence 540/590 nm; series mostly up to 91.3 µM
# Summary of the method: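 Red autofluorescence, HEK293 cells: 2,000 cells/well; attach 4-5 hr 37C; add 23 nL cpd or DMSO; incubate o/n 37C 5% CO2; read Ex540/Em590; Rose Bengal sodium reference.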
SMILES,"fluorescence, % of fluorescent control",outcome
O=C1C(=O)c2ccccc2C(O)=C1C1CCC(c2ccc(Cl)cc2)CC1 (centres undefined),0.421% [at 18.6 µM],–
COc1ccccc1N1CCN(CC(O)COc2cccc3ccccc23)CC1 (centres undefined),–,inactive
CN1CC(=O)N2[C@H](c3ccc4c(c3)OCO4)c3[nH]c4ccccc4c3C[C@@H]2C1=O,–,inactive
O=C1c2ccccc2C(=O)C1c1nc2ccccc2c(Br)c1O,–,inactive
N#CCCN(CCO)CCO,–,inactive
CCOC(=O)C1=C(C)NC(C)=C(C(=O)OC)C1c1cccc(Cl)c1Cl (centres undefined),–,inactive
O=[N+]([O-])c1ccc(O/N=C/c2cc(Br)c(O)c(Br)c2)c([N+](=O)[O-])c1,–,inactive
C/C=C/C=C/C=O,–,inactive
O=c1cc(-c2ccccc2)oc2ccc3ccccc3c12,–,inactive
Nc1nc2ccc([N+](=O)[O-])cc2s1,–,inactive
CCC(C)COC(C)=O (centres undefined),–,inactive
CCOC(=O)OC(C)OC(=O)[C@@H]1N2C(=O)[C@@H](NC(=O)[C@H](N)c3ccccc3)[C@H]2SC1(C)C (some centres undefined),0.375% [at 18.6 µM],–
Brc1cc(Br)c(Oc2cc(Br)c(Br)cc2Br)cc1Br,–,inactive
C[C@@H]1CN(CCCn2c3ccccc3c3ccccc32)C[C@H](C)N1,–,inactive
O=C1Cc2ccccc2N1c1c(Cl)cccc1Cl,–,inactive
Cc1cc(O)ccc1O,–,inactive
CC1(C)[C@H](C(=O)O)N2C(=O)C[C@H]2S1(=O)=O,–,inactive
Cc1cc(=O)c2c(O)c3c(O)cc(=O)c4c3c3c(cc(O)c1c23)C(C)(C)C=4O,–,inactive
CCCCC(CC)COP(=O)(O)O (centres undefined),–,inactive

SMILES,"fluorescence, % of fluorescent control",outcome
c1ccc2sc(SN(C3CCCCC3)C3CCCCC3)nc2c1,–,inactive
CCCCCCCCOc1ccc(C(=O)O)cc1,–,inactive
C[C@H]1c2cccc(O)c2C(O)=C2C(=O)[C@]3(O)C(O)=C(C(N)=O)C(=O)[C@@H](N(C)C)[C@@H]3[C@@H](O)[C@@H]21,–,inactive
CCCC(C(=O)OCCN(CC)CC)(c1ccccc1)c1ccccc1,–,inactive
O=C(CCCN1CC=C(n2c(=O)[nH]c3ccccc32)CC1)c1ccc(F)cc1,–,inactive
C=CCc1ccccc1OCC(O)CNC(C)C (centres undefined),–,inactive
CN(C)CCC=C1c2ccccc2C=Cc2ccccc21,–,inactive
N#CCc1ccc(Cl)cc1Cl,–,inactive
O=C(/C=C/c1ccccc1)OCCc1ccccc1,–,inactive
CC(C)(c1ccccc1)c1ccccc1,–,inactive
CCOc1ccc(Cc2nccc3cc(OCC)c(OCC)cc23)cc1OCC,0.0124% [at 18.6 µM],–
CCCCCCCCC(CCCCCC)C(=O)O (centres undefined),–,inactive
Oc1c(I)cc(I)c2cccnc12,–,inactive
CC(=O)NC1(c2cccc(F)c2)CCN(CC[C@@]2(c3ccc(Cl)c(Cl)c3)CN(c3ccccc3)C(=O)CO2)CC1,–,inactive
CN1C(=O)c2ccccc2C1=O,–,inactive
CC(=O)Oc1ccc([N+](=O)[O-])cc1CCl,–,inactive
C=C(C)C(=O)OCCOCCOC(=O)C(=C)C,–,inactive
CC(=O)N/N=C/c1ccc([N+](=O)[O-])o1,–,inactive
CC1(C)O[C@@H]2C[C@H]3[C@@H]4C[C@H](F)C5=CC(=O)C=C[C@]5(C)[C@H]4[C@@H](O)C[C@]3(C)[C@]2(C(=O)CO)O1,-0.713% [at 18.6 µM],–
